Test results as given in PubChem BioAssay (Tox21).
Inconclusive results are not listed. A structure can be active in one record and inactive in another. Activity calls are given as the source filed them. Unless noted, the call rests on the fitted dose curve; in most records, active means well fitted curve in the direction sought with a large enough effect in the repeat runs; inconclusive means weak or mixed curves; inactive means no such curve, though single readings can be large; an effect the other way counts as inactive or inconclusive.

How the values were obtained:
[1] = qHTS assay to identify small molecule agonists of the estrogen receptor beta (ER-beta) signaling pathway - cell viability counter screen (AID 1259380); further: nearly all actives have a fitted effect of over 30% in size; further: potency means the concentration at half of the fitted maximal effect
Summary of the method: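 Viability of ER-beta-UAS-bla HEK293T cells was determined by CellTiter-Glo luminescence following 16 hr treatment with test compounds at 37C.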

[2] = target: Estrogen receptor (Homo sapiens) (UniProt P03372); assay: qHTS assay to identify small molecule agonists of the estrogen receptor alpha (ER-alpha) signaling pathway in the presence of an antagonist (AID 1259383; calls by dose curve; further: top concentration of the series differs between compounds; nearly all actives have a fitted effect of over 15% in size)
Estrogen receptor (Homo sapiens), sequence (P03372 whole entry, looked up): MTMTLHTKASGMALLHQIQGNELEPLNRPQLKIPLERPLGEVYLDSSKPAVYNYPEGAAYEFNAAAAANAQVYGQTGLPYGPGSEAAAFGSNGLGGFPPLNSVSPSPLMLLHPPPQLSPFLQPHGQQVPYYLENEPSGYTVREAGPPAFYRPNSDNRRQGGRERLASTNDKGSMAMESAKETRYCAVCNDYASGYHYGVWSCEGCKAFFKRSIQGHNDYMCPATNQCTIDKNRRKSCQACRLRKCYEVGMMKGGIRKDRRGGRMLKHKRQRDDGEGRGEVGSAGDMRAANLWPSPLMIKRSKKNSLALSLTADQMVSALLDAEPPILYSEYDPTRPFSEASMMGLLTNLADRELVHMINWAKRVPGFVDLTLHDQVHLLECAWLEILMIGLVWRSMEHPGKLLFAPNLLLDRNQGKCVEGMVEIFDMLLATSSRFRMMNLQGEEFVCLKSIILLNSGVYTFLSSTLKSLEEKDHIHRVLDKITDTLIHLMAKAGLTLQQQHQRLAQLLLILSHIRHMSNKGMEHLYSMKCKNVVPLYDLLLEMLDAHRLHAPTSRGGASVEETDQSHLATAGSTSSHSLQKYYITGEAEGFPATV
Summary of the method: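 In VM7Luc4E2 cells, 4,000 per well, compounds at 15 concentrations were co-incubated 22hr at 37C with 10.0nM final ICI-182,780. Luminescence from the stably transfected 4×ERE-luciferase reporter was recorded 30min after ONE-Glo addition.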

[3] = qHTS assay to identify small molecule agonists or antagonists of the thyroid stimulating hormone receptor (TSHR) signaling pathway - wild type cell line counter screen (AID 1259384; calls by dose curve)
Summary of the method: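 Wild-type Hek293 cells, 800/well, 18 h at 37C, then compound with Ro20-1724 for 30 min RT. cAMP by HTRF (cAMP-d2/anti-cAMP cryptate), 1 h RT, fluorescence read. 15 concentrations, triplicates.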

[4] = target: Thyrotropin receptor (Homo sapiens) (UniProt P16473); assay: qHTS assay to identify small molecule antagonists of the thyroid stimulating hormone receptor (TSHR) signaling pathway (AID 1259385; calls by dose curve; further: nearly all actives have a fitted effect of over 20% in size)
Thyrotropin receptor (Homo sapiens), sequence (P16473 whole entry, looked up): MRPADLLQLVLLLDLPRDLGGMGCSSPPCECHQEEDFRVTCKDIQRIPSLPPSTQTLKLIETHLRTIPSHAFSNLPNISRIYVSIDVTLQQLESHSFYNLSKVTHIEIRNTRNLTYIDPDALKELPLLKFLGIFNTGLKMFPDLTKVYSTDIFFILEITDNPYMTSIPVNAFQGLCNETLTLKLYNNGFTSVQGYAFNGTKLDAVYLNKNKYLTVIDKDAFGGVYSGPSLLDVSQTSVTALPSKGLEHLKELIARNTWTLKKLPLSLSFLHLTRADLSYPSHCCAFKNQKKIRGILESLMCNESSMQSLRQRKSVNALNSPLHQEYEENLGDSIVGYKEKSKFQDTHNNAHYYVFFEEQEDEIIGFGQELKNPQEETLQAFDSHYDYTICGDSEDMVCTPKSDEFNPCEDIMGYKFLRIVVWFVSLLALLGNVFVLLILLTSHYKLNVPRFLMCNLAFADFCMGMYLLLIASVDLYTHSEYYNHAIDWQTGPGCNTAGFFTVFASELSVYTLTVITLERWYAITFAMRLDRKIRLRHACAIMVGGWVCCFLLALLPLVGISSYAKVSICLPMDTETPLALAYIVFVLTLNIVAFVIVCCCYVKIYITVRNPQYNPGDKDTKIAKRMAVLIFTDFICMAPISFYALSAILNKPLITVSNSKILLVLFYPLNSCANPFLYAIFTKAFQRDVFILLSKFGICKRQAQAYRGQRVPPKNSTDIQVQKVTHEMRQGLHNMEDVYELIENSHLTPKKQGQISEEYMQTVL
Summary of the method: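 TSHR-HEK293 cells (800/well) plated 18 h, then compounds with Ro20-1724 and TSH at 1.5 ng/mL final, 30 min at room temperature. cAMP quantified by HTRF (cAMP-d2/anti-cAMP-cryptate, 1 h); 15 concentrations in triplicate.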

[5] = qHTS assay to identify small molecule agonists of the estrogen receptor alpha (ER-alpha) signaling pathway in the presence of an antagonist - cell viability counter screen (AID 1259386);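 further: series mostly up to about 92 µM; cells exposed to compounds for 22 h at 37 °C before the viability read; nearly all actives have a fitted effect of over 30% in size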
Summary of the method: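 Fluorescent CellTiter-Fluor viability signal from VM7Luc4E2 cells, with the reagent added during the final hour of a 22hr compound exposure at 37C in the presence of 10.0nM ICI-182,780.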

[6] = target: Progesterone receptor (Homo sapiens) (UniProt P06401); assay: qHTS assay to identify small molecule agonists of the progesterone receptor (PR) signaling pathway (AID 1346784; calls by dose curve; further: nearly all actives have a fitted effect of over 30% in size)
Progesterone receptor (Homo sapiens), sequence (P06401 whole entry, looked up): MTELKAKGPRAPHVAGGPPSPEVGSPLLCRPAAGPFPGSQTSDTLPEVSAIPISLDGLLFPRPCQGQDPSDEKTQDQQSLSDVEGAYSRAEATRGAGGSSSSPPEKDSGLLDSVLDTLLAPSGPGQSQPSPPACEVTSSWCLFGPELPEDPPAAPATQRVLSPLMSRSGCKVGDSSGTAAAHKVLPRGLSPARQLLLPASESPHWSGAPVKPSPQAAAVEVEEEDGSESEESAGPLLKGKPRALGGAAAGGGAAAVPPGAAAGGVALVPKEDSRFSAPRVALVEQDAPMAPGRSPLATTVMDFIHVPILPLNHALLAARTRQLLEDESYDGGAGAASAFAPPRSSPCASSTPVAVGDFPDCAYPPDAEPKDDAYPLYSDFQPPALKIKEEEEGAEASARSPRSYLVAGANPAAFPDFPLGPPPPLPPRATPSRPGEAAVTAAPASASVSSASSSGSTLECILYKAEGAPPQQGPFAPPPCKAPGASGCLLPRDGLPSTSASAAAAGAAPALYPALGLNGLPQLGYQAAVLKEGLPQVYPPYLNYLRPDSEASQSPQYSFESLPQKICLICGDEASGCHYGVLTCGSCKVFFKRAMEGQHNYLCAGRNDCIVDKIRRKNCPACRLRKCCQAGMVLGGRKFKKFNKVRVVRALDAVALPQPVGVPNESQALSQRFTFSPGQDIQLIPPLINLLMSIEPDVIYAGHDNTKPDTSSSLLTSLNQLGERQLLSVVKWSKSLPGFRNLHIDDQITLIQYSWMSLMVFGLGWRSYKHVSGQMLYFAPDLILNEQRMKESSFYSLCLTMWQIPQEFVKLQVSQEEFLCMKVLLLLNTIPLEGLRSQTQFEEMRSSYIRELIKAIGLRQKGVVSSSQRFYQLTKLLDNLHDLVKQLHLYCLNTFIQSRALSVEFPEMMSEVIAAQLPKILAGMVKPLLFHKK
Summary of the method: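 Fluorescence from LiveBLAzer B/G FRET substrate cleavage (2 hr, RT) reported PR activation in PR-UAS-bla HEK 293T cells treated 16 hr at 37C/5% CO2 with compounds; medium contained 2% charcoal-stripped FBS.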

[7] = qHTS assay to identify small molecule antagonists of the progesterone receptor (PR) signaling pathway - cell viability counter screen (AID 1346798); further: series mostly up to about 92 µM; nearly all actives have a fitted effect of over 50% in size
Summary of the method: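 CellTiter-Glo luminescence; PR-UAS-bla HEK293T, 3,000 cells/well; compound + R5020, 16 hr, 37C/5% CO2; 30 min RT before read.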

[8] = qHTS assay to identify small molecule agonists of the progesterone receptor (PR) signaling pathway - cell viability counter screen (AID 1346799; calls by dose curve; further: nearly all actives have a fitted effect of over 45% in size)
Summary of the method: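 In parallel with the beta-lactamase readout, cytotoxicity toward PR-UAS-bla HEK293T cells was measured by CellTiter-Glo luminescence following 16 hr compound incubation in 2% charcoal-stripped FBS medium.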

[9] = qHTS assay to identify small molecule antagonists of the TGF-beta/Smad signaling pathway - cell viability counter screen (AID 1346824); further: nearly all actives have a fitted effect of over 50% in size
Summary of the method: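 SBE-bla HEK 293T cells, incubated overnight, then compound plus 0.25 ng/mL TGF-beta1 (stock added) for 5 hr at 37 C. Viability was read in the same wells by CellTiter-Glo luminescence after 30 min at room temperature.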

[10] = qHTS assay to identify small molecule agonists of the TGF-beta/Smad signaling pathway - cell viability counter screen (AID 1346829); further: top concentration of the series differs between compounds; nearly all actives have a fitted effect of over 45% in size
Summary of the method: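 Compound-treated SBE-bla HEK 293T cells (5 hr, 37 C) were assessed for viability with CellTiter-Glo in parallel with the reporter read.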

[11] = qHTS assay to identify small molecule agonists of the TGF-beta/Smad signaling pathway (AID 1346859; active means well fitted activation curve with a large enough effect in the signal ratio in the repeat runs, not every such curve was filed as active; the % refers to the signal ratio; further: series mostly up to about 77 µM)
Summary of the method: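 After overnight seeding, SBE-bla HEK 293T cells are dosed with compounds in DMSO and kept 5 hr at 37 C, 5% CO2. LiveBLAzer-type FRET substrate is then applied for 2 hr at room temperature.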

[12] = target: Thyrotropin-releasing hormone receptor (Homo sapiens) (UniProt P34981); assay: qHTS assay to identify small molecule antagonists of the thyrotropin-releasing hormone receptor (TRHR) signaling pathway (AID 1346877; active means well fitted inhibition curve with a large enough effect in the repeat runs, not every such curve was filed as active; further: series mostly up to about 51 µM)
Thyrotropin-releasing hormone receptor (Homo sapiens), sequence (P34981 whole entry, looked up): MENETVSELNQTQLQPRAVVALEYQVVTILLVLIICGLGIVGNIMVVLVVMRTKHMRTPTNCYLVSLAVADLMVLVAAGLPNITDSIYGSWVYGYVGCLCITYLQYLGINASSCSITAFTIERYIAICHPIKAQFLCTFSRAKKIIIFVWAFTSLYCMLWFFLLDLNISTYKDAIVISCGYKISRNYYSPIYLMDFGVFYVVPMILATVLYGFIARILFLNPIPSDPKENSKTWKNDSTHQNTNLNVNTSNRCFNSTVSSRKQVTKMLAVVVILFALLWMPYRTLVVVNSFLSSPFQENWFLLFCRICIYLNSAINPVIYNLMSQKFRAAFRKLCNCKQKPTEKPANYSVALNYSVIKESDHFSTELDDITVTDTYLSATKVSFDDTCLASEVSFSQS
Summary of the method: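 In this cell-based calcium flux format, HEK293 cells expressing TRHR received test compound for 5 min before the agonist TRH (1 nM final). Dye loading lasted 2 h at 37 °C.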

[13] = target: Thyrotropin-releasing hormone receptor (Homo sapiens) (UniProt P34981); assay: qHTS assay to identify small molecule agonists of the thyrotropin-releasing hormone receptor (TRHR) signaling pathway (AID 1346891; calls by dose curve; further: series mostly up to about 58 µM)
Summary of the method: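 Compounds were tested as agonists at 15 concentrations, in triplicate, on TRHR-Hek293 cells; calcium-sensitive dye fluorescence was recorded for 3 min following addition.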

[14] = Human pregnane X receptor (PXR) small molecule agonists, qHTS cell viability counter screen (AID 1346977); further: nearly all actives have a fitted effect of over 50% in size; further: potency means the concentration at half of the fitted maximal effect
Summary of the method: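 Viability counter screen: CellTiter-Fluor signal in PXR-Luc HepG2 cells, 24hr compound exposure, 37C, 5% CO2.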

[15] = Caspase-3/7 induction in HepG2 cells by small molecules, qHTS assay (AID 1346978); further: nearly all actives have a fitted effect of over 15% in size
Summary of the method: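 Wild-type HepG2 cells, 2,000/well, settled 5 hr at 37 C and 5% CO2, then compound-treated for 17 hr; caspase-3/7 activity read by luminescent Caspase-Glo 3/7 after 30 min at room temperature.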

[16] = Caspase-3/7 induction in CHO-K1 cells by small molecules, qHTS cell viability counter screen (AID 1346979); further: nearly all actives have a fitted effect of over 35% in size; further: potency means the concentration at half of the fitted maximal effect
Summary of the method: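 Viability readout by fluorescence (CellTiter-Fluor) on wild-type CHO-K1 cells exposed for 16hr at 37C and 5% CO2 to compounds delivered in DMSO; reagent incubated 1hr before reading.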

[17] = Caspase-3/7 induction in CHO-K1 cells by small molecules, qHTS assay (AID 1346980); further: nearly all actives have a fitted effect of over 15% in size
Summary of the method: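 Wild-type CHO-K1 cells exposed to compounds for 17hr at 37 C, 5% CO2. Caspase-3/7 activity then measured by Caspase-Glo 3/7 luminescence after 30min at room temperature.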

[18] = qHTS assay to identify small molecule antagonists of the estrogen receptor beta (ER-beta) signaling pathway - cell viability counter screen (AID 1259382);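 further: HEK293T cells carrying ER-beta-UAS-bla reporter stimulated with estradiol; series mostly up to about 92 µM; nearly all actives have a fitted effect of over 55% in size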
Summary of the method: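 Tox21 10K library tested in qHTS format on ER-beta-bla HEK293T cells stimulated with 1nM E2; 16 hr treatment at 37C. Same-well CellTiter-Glo luminescence served as the cell viability measure.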

[19] = target: Progesterone receptor (Homo sapiens) (UniProt P06401); assay: qHTS assay to identify small molecule antagonists of the progesterone receptor (PR) signaling pathway (AID 1346795; active means well fitted inhibition curve with a large enough effect in the signal ratio in the repeat runs, not every such curve was filed as active; the % refers to the signal ratio)
Summary of the method: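 Fluorescence intensity measured 2 hr after adding beta-lactamase FRET substrate to PR-UAS-bla HEK293T cells that had been co-treated 16 hr with compound and 1 nM R5020 (final concentration) in 2% charcoal-stripped FBS.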

Measured: Potency

CC(C)OC(=O)Nc1cccc(Cl)c1
not listed: [18] | [19]
inactive: all other assays above

Nc1ccc(Cc2ccc(N)cc2)cc1
not listed: [1] | [2]
inactive: all other assays above

CCCCN(CCCC)SN(C)C(=O)Oc1cccc2c1OC(C)(C)C2
not listed: [4] | [12] | [13] | [16] | [18]
inactive: all other assays above

Cn1cc(-c2ccccc2)c(=O)c(-c2cccc(C(F)(F)F)c2)c1
active: [1] 59.6 µM
not listed: [4] | [5] | [16] | [18]
inactive: all other assays above

CC(Br)C(=O)O (centres undefined)
not listed: [4] | [16] | [18]
inactive: all other assays above

CC(C)NC(=O)N1CC(=O)N(c2cc(Cl)cc(Cl)c2)C1=O
50.1 µM (active) and inactive: [14]
19.3 µM (active) and inactive: [16]
not listed: [1] | [19]
inactive: all other assays above

Clc1ccccc1Cl
not listed: [2] | [18]
inactive: all other assays above

COC(=O)c1ccccc1C(=O)OC
not listed: [4] | [12] | [13] | [18]
inactive: all other assays above

C=CC(N)=O
not listed: [6] | [18] | [19]
inactive: all other assays above

NCC(O)c1ccc(O)cc1 (centres undefined)
not listed: [2] | [4] | [16] | [18]
inactive: all other assays above
